Columns and labels:
Experiment in all cases: PBM binding z-score (relative to random genomic background probes); higher = stronger binding; sequences stand for … in GC…GCGATTGACAGCGTAGAATGAAGG
[1] = test system: RARb homodimer (NR concentration 270 nM)
In short: (§1)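 Custom Agilent 4×180K protein-binding microarrays carried double-stranded probes. Their 34-nt variable regions held direct-repeat seeds, single-nucleotide variants, half-site ablations and random human genomic background sequences. Arrays were incubated 1 h with ligand-free nuclear receptor dimers in PBS pH 7.4, 2% milk, 0.02% Triton X-100, 1 mM DTT, 0.2 mg/mL BSA and 0.4 mg/ml salmon testes DNA. Antibodies against each partner (one per run) detected binding, and scanned fluorescence was regression-normalized. Binding z-scores use random background probes as reference.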

[2] = test system: RARg:RXRa (NR concentration 270 nM, RXRa partner concentration 90 nM)
In short: as §1

[3] = test system: RARg homodimer (NR concentration 270 nM)
In short: as §1

[4] = test system: RXRa DBDmut IVT, anti-RXR (DBD mutation: RXRa K156A/R161A, NR concentration 90 nM)
In short: as §1

[5] = test system: THRa:RXRa (NR concentration 90 nM, RXRa partner concentration 90 nM)
In short: as §1

[6] = test system: THRa homodimer (NR concentration 90 nM)
In short: as §1

[7] = test system: VDR:RXRa (NR concentration 270 nM, RXRa partner concentration 90 nM)
In short: as §1

[8] = test system: VDR homodimer (NR concentration 270 nM)
In short: as §1

[9] = test system: RXRa homodimer (NR concentration 180 nM)
In short: as §1

| Sequence | PBM binding z-score [1] | PBM binding z-score [2] | PBM binding z-score [3] | PBM binding z-score [4] | PBM binding z-score [5] | PBM binding z-score [6] | PBM binding z-score [7] | PBM binding z-score [8] | PBM binding z-score [9] |
| --- | --- | --- | --- | --- | --- | --- | --- | --- | --- |
| TGAATGAAGTTAAAGATCAGGGAACGTGGCGTCG | -1 | -0.156 | 0.00438 | -0.803 | -0.586 | -1.06 | -0.41 | -0.533 |  |
| CCTACTGGGCCATGAAAGGTCATTGATTCAGTGA | 4.4 | 4.23 | 3.85 | 0.456 | 3.58 | 0.811 | 3.82 | 2.39 |  |
| CGTCCAAGGTCATAGGAGGTCATTGAAGACAGAT | 5.6 | 7.14 | 7.75 | 4.08 | 5.39 | 3.7 | 7.27 | 6.14 |  |
| CCTACTGGGCCACGTAAGGTCATTGATTCAGTGA | 3.87 | 3.33 | 3.01 | 0.502 |  | 4.46 |  | 2.84 | 3.33 |
| CGTCCAAGGTCAAAGGTCAGGGAAGAGATGACGG | 5.58 | 9.1 | 8.2 | 3.54 |  | 2.92 | 6.71 | 3.13 | 10.4 |
| CCGAGTAGGTTACGAGGCGGCATTCAGTGCGAAT | 0.155 | 0.238 | 0.173 | 0.159 |  | -0.252 |  | -0.284 | 0.329 |
| ATATGTAGGTTAGAGTCATTCAGAAAGTAGGGAA | 0.746 | 0.752 | 0.891 | 0.428 |  | 0.254 |  | 0.387 | 0.703 |
| ACTAGTGGGTCAGCTGAGGTCACACACAATTCGG | 5.07 | 5.77 | 6.44 | 1.74 |  | 4.71 |  | 4.55 | 5.48 |
| CAAACTAGGTCACCGTAAGGTCAAAGTCCGCATG | 5.88 | 8.26 | 7.64 | 2.47 |  | 5.45 |  | 4.19 | 6.67 |
| CAAACTAGGTCAAAGGTCAAAGTAGAGCCAACCA | 5.2 | 8.91 | 7.32 | 2.8 |  | 1.79 |  | 2.99 | 10.3 |
| GATACAGGGTGAGCTAGAGGCCAGAGTATGGAAA | 0.626 | 2.08 | 0.586 | -0.965 |  | -0.562 | -0.523 | -0.731 | 0.342 |
| CGAACGAGGTCAGAACAGGACAGTGAAGGATGAT | 3.19 | 4.63 | 4.76 | 3 |  | 1.37 |  | 2.1 | 4.37 |
| AGTCAAAGTTCATCTAGGTATCGTAAGATATGCT | 3.84 | 5.45 | 5.99 | 4.54 | 2.8 | -0.179 | 5.01 | 5.25 |  |
| TTACCAAGGTGACCTGAGGTCGTTGATCCAACTC | 3.13 | 3.18 | 2.35 | 0.664 |  | 3.94 |  | 3.65 | 3.64 |
| TCTAGTAGGTCACGGAGGTCACACACGACGGGTA | 4.79 | 7.29 | 7.88 | 2.43 |  | 3.15 |  | 4.8 | 7.26 |
| ACTCGGAGGACAAATGTCAGAGCTACGCCAGTGA | 0.623 | 1.08 | 1.68 | 0.614 | 0.512 | -0.331 | -0.292 | -0.508 |  |
| CCGAGTAGGTTACGAGGAGGCATTCAGTGCGAAT | -0.00242 | 0.333 | 0.522 | 0.082 |  | -0.82 |  | -0.434 | 0.427 |
| CGTCCAAGGTCAGAGAGGTCATTGAATGCCGAGT | 5.86 | 6.66 | 6.96 | 3.6 |  | 3.35 |  | 7.43 | 6.75 |
| CGTCCAAGGTCAGTGAGGTCAGTGAATGCCGAGT | 5.33 | 5.76 | 6.56 | 3.28 |  | 4.36 |  | 5.33 | 4.61 |
| CATACAGGGACAGCTAGGCCAGAGTAGGGACGGC | 0.286 | 0.368 | 0.718 | -0.689 | 0.703 | 0.148 | -0.582 | -0.709 |  |
| CCTTACGGGTCACTCCATGTTATAGCATCGGAGT | 2.87 | 4.1 | 3.99 | 1.59 | 2.84 | -0.286 | 3.02 | 1.46 |  |
| CGAACTAGGTAAAGGACAGTGAATCTCCGCACGC | 0.899 | 0.243 | 0.583 | 0.0169 |  | -0.0591 |  | -0.21 | 0.286 |
| TCGAGTAGGTTACGGCGGCATTCAGGGATGAAGA | 0.0882 | 0.396 | 0.134 | -0.00856 |  | -0.386 |  | -0.475 | 0.642 |
| CAACCTAGGTCACGAAAGGTCAAAGTCGAATGAC | 6.02 | 7.91 | 8.53 | 2.31 |  | 2.77 |  | 3.44 | 8.43 |
| AGTAGCAGGCCAAGGGTCACTCAAGATTAGTCCG | 3.98 | 4.29 | 3.86 | 0.553 | 2.76 | 0.326 | 2.94 | 1.46 |  |
| TAGCCTAGGTTATGCGGGCCAGTATAGTGTCGGC | 0.219 | -0.108 | 0.272 | -0.93 |  | -0.669 |  | -0.934 | 0.14 |
| CCTACTGGGCCATCAGGTGATTGATATCAACGTT | -0.117 | 0.0131 | 0.41 | -0.814 |  | 0.389 | -0.317 | -0.474 | -0.272 |
| CTCGAAAGGTCAGTTGAGGTGAGTATACGGATAA | 4.91 | 6.7 | 7.89 | 2.56 |  | 1.63 |  | 1.63 | 5.93 |
| CGTCCAAGGTCAATGCTAGGTCACTGAAAGCATT | 5.18 | 7.94 | 6.93 | 3.59 |  | 3.87 |  | 3.43 | 5.56 |
| CCTAGCAGGCCAATCGGGGTCACTCAAGGCTTGA | 3.66 | 4.43 | 3.43 | 1.12 |  | 2.35 |  | 4 | 6.01 |

Source: the supplement of paper PMC6555819
